Experimental data published in ChEMBL document CHEMBL1157539, “Thousands of chemical starting points for antimalarial lead identification” (Nature, 2010).

What was measured:
Type in all cases: functional
Plasmodium falciparum [1] = assay: GSK_TCMDC: Inhibition of Plasmodium falciparum 3D7 in whole red blood cells, using parasite LDH activity as an index of growth. Test compounds present at 2uM
Plasmodium falciparum [2] = assay: GSK_TCMDC: Inhibition of Plasmodium falciparum Dd2 in whole red blood cells, using parasite LDH activity as an index of growth. Test compounds present at 2uM
HepG2 = assay: GSK_TCMDC: Percent inhibition of human HepG2 cell line. Test compounds present at 10uM.

| SMILES | Inhibition (Plasmodium falciparum [1]) | Inhibition (Plasmodium falciparum [2]) | Inhibition (HepG2) |
| --- | --- | --- | --- |
| CC(C)(C)c1ccc(CNCCOc2ccc(Nc3nnc(-c4ccc(-c5ncc[nH]5)cc4)o3)c3ccccc23)cc1.O=C(O)C(F)(F)F | 100% | 88% | 43% |
| CNS(=O)(=O)CCNCc1ccc(-c2ccc3ncnc(Nc4ccc(OCc5ccccc5)cc4)c3c2)o1 | 100% | 26% | 19% |
| Cc1cc(-c2ccnc(Nc3cccc(C#N)c3)n2)cc(C)c1O | 88% | 54% | 50% |
| CN(C)CCNC(=O)c1ccc2c(c1)ncn2-c1cc(OCc2ccccc2C(F)(F)F)c(C(N)=O)s1.CN(C)CCNC(=O)c1ccc2ncn(-c3cc(OCc4ccccc4C(F)(F)F)c(C(N)=O)s3)c2c1 | 90% | 8% | 0% |
| CCC[C@@H]([C@@H](CC1CCCCC1)C(=O)N[C@H](C(=O)Nc1nccs1)C(C)(C)SCCNC(=O)OCc1ccccn1)N(O)C=O | 99% | 96% | 17% |
| O=C(Nc1nc(-c2cc(F)ccc2F)cs1)c1cncc(Br)c1 | 85% | 3% | 16% |
| COC[C@H]1CCCN1Cc1ccc(-c2ccc(-c3nc4ccccc4[nH]3)s2)cc1 | 95% | 58% | 18% |
| Cc1cc(NC(=O)c2ccco2)ccc1OC1CCN(Cc2ccc(C#N)cc2)CC1.O=C(O)C(F)(F)F | 92% | 89% | 2% |
| NC1=NC(c2ccccc2)(c2ccccc2)C(=O)N1Cc1ccc(-c2ccncc2)cc1.O=CO | 96% | 74% | 20% |
| O=C(/C=C/c1ccc(Cl)c(Cl)c1)NCCCCCN1CCC(n2c(=O)[nH]c3ccccc32)CC1 | 97% | 0% | 38% |
| CCCN(CCCCNC(=O)c1ccc(-c2cccnc2)cc1)C1CCc2c(O)cccc2C1.Cl (configuration not stated) | 87% | 16% | 0% |
| O=C(NCc1cccs1)[C@H](Cc1ccccc1)Nc1ccnc(NCCc2ccc(F)cc2)n1.O=C(O)C(F)(F)F | 85% | 52% | 1% |
| COc1cc2nc(-c3ccc(Br)cc3)cc(N)c2cc1OC | 98% | 69% | 90% |
| Cc1cc(NCCCCCCNc2cc(C)nc3c(C)cccc23)c2cccc(C)c2n1.Cl | 100% | 9% | 23% |
| CC(=O)N1Cc2ccccc2C1=O | 97% | 0% | 10% |
| NCC1CCCN1Cc1ccc(-c2ccc(-c3nc4cc(F)ccc4[nH]3)cc2)cc1.O=C(O)C(F)(F)F (configuration not stated) | 100% | 100% | 31% |
| COc1cccc(NC(=O)N2CCOC(CCN3CCC4(CCc5ccccc54)CC3)(c3ccc(Cl)c(Cl)c3)C2)c1 (configuration not stated) | 94% | 72% | 97% |
| N#Cc1ccc(N[C@@H](CC2CCCCC2)C(=O)NCc2cc(F)c(F)cc2F)c2ccccc12.O=C(O)C(F)(F)F | 94% | 39% | 12% |
| Cc1cc(N[C@@H](Cc2ccccc2)C(=O)NCCOc2ccccc2)nc(NCCc2ccc(F)cc2)n1.O=C(O)C(F)(F)F | 99% | 86% | 5% |
| Cc1cccc(C)c1CNc1ccnc2cc(C#N)ccc12.Cl | 100% | 99% | 20% |
| CCCN(CCC)CCCN(CCCN(CCC)CCC)c1cc(C)nc(Nc2ccc(Cl)cc2)n1.Cl | 100% | 100% | 34% |
| COc1ccc2nccc([C@@H](O)CN3CCC(NC/C=C/c4cccnc4)CC3)c2c1.CS(=O)(=O)O | 100% | 19% | 0% |
| Cc1cc(N2CCN(C3CCCCC3)CC2)nc2cccc(O)c12 | 100% | 37% | 12% |
| COc1c(C=NNc2nc(=Nc3ccccc3)[nH]c(=Nc3ccccc3)[nH]2)ccc(Br)c1O | 98% | 37% | 63% |
| COc1cc(C2=NN(S(=O)(=O)c3c(C)cc(C)cc3C)CCCC2)ccc1Cl | 85% | 76% | 9% |

| SMILES | Inhibition (Plasmodium falciparum [1]) | Inhibition (Plasmodium falciparum [2]) | Inhibition (HepG2) |
| --- | --- | --- | --- |
| CC(=O)Nc1ncc(C(=O)Nc2cccc(-c3cccc(-c4nc5cc(C(F)(F)F)ccc5[nH]4)c3)c2)s1 | 100% | 99% | 76% |
| Oc1ccc(Cl)c2c1C(c1ccccc1)=NCC2 | 95% | 43% | 0% |
| Cc1ccc(NC(=O)c2cc(S(=O)(=O)NC(C)(C)C)ccc2C)nc1 | 86% | 80% | 0% |
| CCn1c(-c2nonc2N)nc2c(-c3cccc(NC(=O)Nc4ccc(C#N)cc4)c3)ncc(OCCCN)c21.O=C(O)C(F)(F)F | 85% | 80% | 1% |
| CCNc1cc(C(=O)N[C@@H](Cc2ccccc2)[C@H](O)CNC(C)CCCC(C)C)cc(N2CCCS2(=O)=O)c1.O=CO (some centres not stated) | 99% | 98% | 2% |
| O=C(O)C(F)(F)F.c1ccc(CN2CCC(NCc3ccccc3-c3cccc(CNC4CCCC4)c3)CC2)cc1 | 100% | 59% | 35% |
| O=C(O)C1Cc2c([nH]c3ccccc23)C(c2ccc(Cl)cc2Cl)N1 (configuration not stated) | 91% | 100% | 7% |
| Cc1cc(C(=O)NCc2ccc(-c3c(C)noc3C)cc2)n(-c2ccccc2)n1 | 92% | 90% | 4% |
| CSc1nc2cc3c(cc2n1C(=O)c1ccc(C)cc1)OCCO3 | 99% | 0% | 0% |
| COc1cccc(CNCC(C)(C)c2nc(-c3ccc(Cl)c(O)c3)c(-c3ccncc3)[nH]2)c1.Cl | 100% | 98% | 74% |
| CCc1nc(N)nc(N)c1-c1ccc(C(C)(C)C)cc1 | 94% | 0% | 27% |
| Cc1ccc(Nc2nccc(NCC(O)c3cccc(C)c3)n2)cc1 (configuration not stated) | 90% | 23% | 22% |
| CN1CCCN(Cc2cccc(-c3cccc(NC(=O)c4ccc(C#N)cc4)c3)c2)CC1.O=C(O)C(F)(F)F | 89% | 4% | 7% |
| Cc1ccc2c(c1[N+](=O)[O-])N=NCC2Oc1ccccc1 (configuration not stated) | 91% | 19% | 16% |
| CCCCCCN1CCCN(Cc2ccc(C(=O)Nc3ccc(C(C)(C)C)cc3)cc2)CC1.O=C(O)C(F)(F)F | 100% | 32% | 53% |
| COc1ccc(-c2ccc(Nc3cccc(S(=O)(=O)CCN4CCC(CCN(C)C)CC4)c3)nc2)cn1 | 100% | 9% | 44% |
| COc1ccc(-c2cc(C(=O)N[C@@H](CC3CCCCC3)C(=O)NCCN3CCCC3)ccc2O)cc1 | 90% | 12% | 12% |
| CCN(CC)CCCC(C)Nc1cc(C)nc2cc(Cl)ccc12 (configuration not stated) | 100% | 7% | 9% |
| CCc1cc(I)c2c(c1)C(NCCCNc1cc(=O)c3ccccc3[nH]1)CCN2.CS(=O)(=O)O (configuration not stated) | 89% | 32% | 19% |
| O=C(CNc1ccc(Cl)c(S(=O)(=O)N2CCCC2)c1)Nc1ccc(Br)cc1F | 99% | 97% | 18% |
| CN(C)C(CNC(=O)c1cc(-c2ccncc2)c(-c2ccc(NC(=O)Nc3cccc(Cl)c3)cc2)o1)c1ccccc1.O=C(O)C(F)(F)F (configuration not stated) | 100% | 100% | 12% |
| N#Cc1ccc(-c2ccc(OCC(O)CN3CCCN(Cc4cccc(O)c4Cl)CC3)cc2)cc1 (configuration not stated) | 98% | 66% | 3% |
| Cc1nc(-c2cccc3c(NC(=O)N4CCc5cc6nccc(N7CCN(C)CC7)c6cc54)cccc23)no1.Cl | 100% | 97% | 45% |
| Cc1ccc(-c2noc(COc3ccccc3C(=O)NC3CCCC3)n2)cc1 | 89% | 92% | 9% |
